“And” between values parts separate entries of the source, which are not always exact repeats. Identical values can stand only once. This is part of a sample that, as a whole, favours compounds with a hit. Of some 83,000 tested, about 20% had one in any assay.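 How to read the values: 0–100, growth inhibition (40 = 60% inhibited); 0, no net growth; -100 to 0, cell death (-40 = 40% of starting cells died; -100 = all dead).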 Unmarked numbers belong to inactive results. The source made the active and inactive calls. Rule for the calls: active = growth percent below 10; inactive = the rest.
System: MDA-MB-468 breast
Assay: NCI-60 one-dose screen, 48 h (100 = growth as untreated, 0 = no growth, -100 = all killed)
Conditions: 10 µM unless noted

Structure (SMILES) | growth
CN1C(=O)/C(=C/c2nc(-c3cccc(F)c3)n3ccccc23)c2ccccc21 | 101%
Cc1ccc(Nc2oc(-c3ccccc3)nc2[P+](c2ccccc2)(c2ccccc2)c2ccccc2)cc1 | -77.1% (active)
O=S(=O)(NCCNc1cc(-c2cn(-c3ccccc3)nc2-c2ccccc2)ccn1)c1ccc(F)cc1 | 58%
COc1cc(NS(C)(=O)=O)ccc1Nc1c2ccccc2nc2ccccc12 | -3.7% (active) and -17.8% (active)
COC(=O)[C@H](Cc1ccccc1)NC(=O)[C@@H](OC)[C@@H]1Cc2cc3cc(OC4CC(OC5CC(O)C(O)C(C)O5)C(O)C(C)O4)c(C)c(O)c3c(O)c2C(=O)[C@H]1OC1CC(OC2CC(OC3CC(C)(O)C(O)C(C)O3)C(O)C(C)O2)C(O)C(C)O1 (some centres not stated) | -36.7% (active)
CCN1C(=O)N(CC)C2C1NN=c1s/c(=C\c3cc4ccccc4[nH]3)c(=O)n12 (configuration not stated) | -9.55% (active)
CCOC(=O)C(CCN(C)C)c1ccccc1 (configuration not stated) | 101%
CCOC(=O)N(O)c1ccc(/C=C/c2ccccc2)cc1 | -59.5% (active) and -52.6% (active)
CCCCCN(CCCCC)CC(O)c1cc2c(c3ccccc13)CCCC2 (configuration not stated) | 72.1% and 81.2%
CC(=O)Oc1cccc(OC(C)=O)c1OC(C)=O | 97.6%
NCCN1CCN(c2nccc(-c3ccc4ccccc4c3)n2)CC1 | 56.2%
CC(C)(C)OC(=O)N1CCc2c(sc3ncnc(N/N=C/c4cccc5ccccc45)c23)C1 | 5.85% (active)
Cc1c(-c2ccc(C3CCCCC3)cc2)nc2ccc(F)cc2c1C(=O)O | 74.4%
COc1cc2nc(N3CCCC3)nc(NCCc3ccccc3)c2cc1OC | 6.66% (active)
CC(C)[N+](C)(C)CC(O)COc1cccc2ccccc12 (configuration not stated) | 104%
CC(C)(C)n1nc(C2CC2)c(Br)c1NC(=O)c1ccccc1F | 114%
COc1c([C@@H](CC(C)C)OC(C)=O)ccc2c1C(=O)OCc1cc(C)cc(O)c1O2 | 8.08% (active)
O=C(Cc1ccc(OCc2ccccc2)cc1)NCc1ccc2c(c1)OCO2 | 81.5%
COc1ccc(C(=O)C2C(C#N)C(C#N)C3C=Cc4ccccc4N32)cc1 (configuration not stated) | 16.5%

Structure (SMILES) | growth
COc1ccc(C(=O)O)cc1.[Ag] | 93.9%
Brc1cnc2ccccc2c1 | 113%
CCCCCCCCCCN(CCCCCCCCCC)CC(=O)c1ccc2cc(Br)c3ccccc3c2c1 | 100%
C=CC(=O)Nc1cccc(-c2nc(SC)nc(Nc3cccc(OC)c3)c2C#N)c1 | 69.7%
CC(=O)O[C@@H]1C[C@]2(C)[C@H]3[C@H](O)C[C@@H]4C5=CC(C)(C)CC[C@]5(C)CC[C@@]4(C)[C@]3(C)CC[C@H]2C(C)(C)[C@H]1O | 116%
C=C1CCC2C3(C)COC(C)(C)OC3CCC2(C)C1C/C=C1/C(=O)OCC1OC(C)=O (configuration not stated) | 7.86% (active)
COc1ccc(Cn2cc(Cn3cc(C=C4C(=O)NC(=O)NC4=O)c4ccccc43)nn2)cc1 | 18.5%
CN1CCCCC1CCN1c2ccccc2Sc2ccc(Br)cc21 (configuration not stated) | 32.1%
O=C(NC[C@H](O)CO)c1ccncc1Nc1ccc(I)cc1F | 103%
COc1cc(C2CC(=O)Nc3c2ccc2ccccc32)cc(Br)c1OC (configuration not stated) | -34.3% (active)
COc1cc([C@@H]2c3cc4c(cc3[C@H](OC3OC5COC(c6ccccc6)OC5C(O)C3O)[C@H]3COC(=O)[C@H]23)OCO4)cc(OC)c1OC (some centres not stated) | 17.5%
Cc1ccc(-c2cc3c(cc2O)C2CCCCC2(N2CCOCC2)O3)cc1 (configuration not stated) | 87.9%
C=CCn1c(C)nc2cc(Nc3nc(Nc4ccc5nc(C)n(CC=C)c5c4)nc4ccccc34)ccc21 | 118%
COc1ccc2c(c1)C(=O)c1c-2c(=O)n(CCCN(C)C)c2cc(OC)c(OC)cc12 | 44.5%
CC[N+]1(CC)CC[N+]2(CCCC(C)CC2)CC1 (configuration not stated) | 108%
CCOC(=O)c1c(-c2ccc(OC)cc2)c(C#N)c2c(C#N)c(N)nn2c1N | 13.2%
COc1ccc(-c2cc(-c3cccnc3)nc3sc4c(N)c(C(C)=O)c(-c5ccccc5)nc4c23)cc1OC | 76.3%
CCN(CC)CCCCCCNc1cc(OC)cc2cccnc12 | 23.4%
